From PubChem BioAssay AID1159580 (chemical genetic matrix, 2015)
Values joined by “and” are separate entries in the source; they are usually repeats but may differ in a detail not shown here. Identical values can stand only once. Screen size: about 5,500 compounds; about 2,000 (36%) were called active. Not shown: some 18% with an inconclusive outcome. Rule as the data show it: active = normalized growth mostly below about 0.91 (no sharp cut-off); inconclusive = no clear call, values can overlap the other calls; inactive = mostly above about 0.92. The list shows a part of the results.

Assay: chemical genetic growth profiling, strain panel (AID 1159580);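 also: tested at 20 µM; growth read once vehicle control cultures reached saturation at 30 °C; 1 = growth at the plate median or of vehicle wells; lower values mean less growth of the strain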
Conditions: S. cerevisiae deletion strains, growth OD

Measured: normalized growth

CN(Cc1cnc2nc(N)nc(N)c2n1)c1ccc(C(=O)N[C@H](CCC(=O)O)C(=O)O)cc1
inactive: locus YAL040C, strain CLN3, hits give low values 1 | locus YER002W, strain NOP16, hits give low values 0.996 | locus YNL175C, strain NOP13, hits give low values 1 | locus YNL197C, strain WHI3, hits give low values 1.01 | locus YNL224C, strain SQS1, hits give low values 0.981 | locus YOR083W, strain WHI5 (second series), hits give low values 1.04 | locus YPL241C, strain CIN2, hits give low values 0.984

Nc1nc2c(c(=O)[nH]1)N(C=O)C(CNc1ccc(C(=O)N[C@@H](CCC(=O)O)C(=O)O)cc1)CN2 (some centres not stated)
inactive: locus YAL021C, strain ccr4, hits give low values 0.973 | locus YAL026C, strain drs2, hits give low values 1 | locus YAL030W, strain snc1, hits give low values 0.969 | locus YBL061C, strain skt5, hits give low values 0.975 | locus YBR009C, strain hhf1, hits give low values 1.02 | locus YBR021W, strain FUR4, hits give low values 0.988 | locus YBR023C, strain chs3, hits give low values 0.971 | locus YBR171W, strain sec66, hits give low values 0.94 | locus YBR229C, strain ROT2, hits give low values 0.991 | locus YBR231C, strain swc5, hits give low values 0.943 | locus YBR279W, strain paf1, hits give low values 0.991 | locus YCL011C, strain gbp2, hits give low values 0.99 | locus YCL016C, strain dcc1, hits give low values 1.02 | locus YCL029C, strain bik1, hits give low values 0.985 | locus YCL061C, strain MRC1, hits give low values 0.964 | locus YCL069W, strain vba3, hits give low values 0.971 | locus YCR088W, strain abp1, hits give low values 0.971 | locus YDL005C, strain med2, hits give low values 0.963 | locus YDL035C, strain GPR1, hits give low values 1.01 | locus YDL040C, strain nat1, hits give low values 0.974 | locus YDL074C, strain BRE1, hits give low values 0.999 | locus YDL101C, strain DUN1, hits give low values 0.987 | locus YDL185W, strain tfp1, hits give low values 0.986 | locus YDL192W, strain arf1, hits give low values 0.981 | locus YDR001C, strain nth1, hits give low values 0.956 | locus YDR069C, strain doa4, hits give low values 0.94 | locus YDR101C, strain arx1, hits give low values 1 | locus YDR137W, strain rgp1, hits give low values 0.947 | locus YDR159W, strain sac3, hits give low values 1.01 | locus YDR162C, strain NBP2, hits give low values 1 | locus YDR195W, strain ref2 0.906 | locus YDR297W, strain sur2, hits give low values 0.972 | locus YDR318W, strain mcm21, hits give low values 0.985 | locus YDR334W, strain swr1, hits give low values 0.934 | locus YDR335W, strain msn5, hits give low values 0.964 | locus YDR388W, hits give low values 0.985 | locus YDR392W, strain spt3, hits give low values 1.1 | locus YDR502C, strain sam2, hits give low values 0.985 | locus YEL003W, strain gim4, hits give low values 0.971 | locus YEL037C, strain rad23, hits give low values 0.978 | locus YEL061C, strain CIN8 (second series), hits give low values 0.953 | locus YEL061C, strain CIN8, hits give low values 0.996 | locus YER015W, strain faa2, hits give low values 1.01 | locus YER016W, strain bim1, hits give low values 0.99 | locus YER110C, hits give low values 0.978 | locus YER111C, strain swi4, hits give low values 0.968 | locus YER155C, strain BEM2 (second series), hits give low values 0.954 | locus YER155C, strain BEM2, hits give low values 0.981 | locus YER167W, strain BCK2, hits give low values 0.993 | locus YFR010W, strain ubp6, hits give low values 0.931 | locus YGL078C, strain dbp3, hits give low values 0.967 | locus YGL086W, strain mad1, hits give low values 1 | locus YGL167C, strain pmr1, hits give low values 0.957 | locus YGL173C, strain kem1, hits give low values 0.966 | locus YGL227W, strain vid30, hits give low values 0.964 | locus YGL240W, strain doc1, hits give low values 0.94 | locus YGL248W, strain PDE1, hits give low values 0.982 | locus YGL253W, strain hxk2, hits give low values 0.986 | locus YGR135W, strain pre9, hits give low values 0.945 | locus YGR252W, strain gcn5, hits give low values 0.948 | locus YHR013C, strain ard1, hits give low values 0.972 | locus YHR027C, strain rpn1, hits give low values 0.972 | locus YHR030C, strain SLT2, hits give low values 0.993 and 0.985 | locus YHR079C, strain IRE1 (second series), hits give low values 0.989 | locus YHR079C, strain IRE1, hits give low values 1 | locus YHR094C, strain hxt1, hits give low values 0.984 | locus YHR129C, strain ARP1, hits give low values 0.99 | locus YHR142W, strain chs7, hits give low values 0.957 | locus YHR200W, strain rpn10, hits give low values 0.986 | locus YIL066C, strain RNR3, hits give low values 0.989 | locus YIL073C, strain SPO22, hits give low values 1.01 | locus YIL125W, strain kgd1, hits give low values 0.989 | locus YIR030C, strain dcg1, hits give low values 0.979 | locus YJL092W, strain hpr5, hits give low values 0.963 | locus YJL095W, strain BCK1 (second series), hits give low values 0.967 | locus YJL095W, strain BCK1, hits give low values 0.975 and 1.02 | locus YJL115W, strain asf1, hits give low values 0.949 | locus YJL129C, strain trk1, hits give low values 0.954 | locus YJL134W, strain LCB3, hits give low values 0.991 | locus YJL154C, strain vps35, hits give low values 0.959 | locus YJL164C, strain tpk1, hits give low values 1.02 | locus YJL166W, strain qcr8, hits give low values 0.932 | locus YJL168C, strain set2, hits give low values 0.981 | locus YJL187C, strain SWE1 (second series), hits give low values 0.985 | locus YJL187C, strain SWE1, hits give low values 0.977 | locus YJR043C, strain POL32, hits give low values 1.01 | locus YJR066W, strain TOR1, hits give low values 0.969 | locus YJR075W, strain HOC1, hits give low values 0.993 | locus YKL009W, strain mrt4, hits give low values 0.996 | locus YKL068W, hits give low values 0.991 | locus YKL085W, strain MDH1 (second series), hits give low values 0.979 | locus YKL085W, strain MDH1, hits give low values 0.979 | locus YKL160W, strain elf1, hits give low values 0.972 | locus YKL190W, strain CNB1, hits give low values 1 | locus YKR001C, strain vps1, hits give low values 0.997 | locus YKR026C, strain gcn3, hits give low values 0.961 | locus YKR091W, strain srl3, hits give low values 0.984 | locus YLL001W, strain dnm1, hits give low values 0.926 | locus YLL026W, hits give low values 0.948 | locus YLL041C, strain sdh2, hits give low values 0.976 | locus YLR027C, strain aat2, hits give low values 0.958 | locus YLR039C, strain RIC1, hits give low values 0.958 | locus YLR058C, strain SHM2, hits give low values 0.983 | locus YLR102C, strain apc9, hits give low values 0.989 | locus YLR113W, strain HOG1, hits give low values 1.02 | locus YLR221C, strain rsa3, hits give low values 1.01 | locus YLR258W, strain gsy2, hits give low values 1.01 | locus YLR262C, strain YPT6 (second series), hits give low values 0.941 | locus YLR262C, strain YPT6, hits give low values 1.02 | locus YLR268W, strain sec22, hits give low values 0.984 | locus YLR320W, strain mms22, hits give low values 1.01 | locus YLR330W, strain CHS5, hits give low values 0.988 | locus YLR342W, strain FKS1 (second series), hits give low values 1 | locus YLR342W, strain FKS1, hits give low values 0.955 | locus YLR357W, strain rsc2, hits give low values 0.928 | locus YLR370C, strain arc18, hits give low values 0.959 | locus YLR371W, strain rom2, hits give low values 0.975 | locus YLR384C, strain iki3, hits give low values 0.958 | locus YLR418C, strain cdc73, hits give low values 0.938 | locus YML016C, strain PPZ1, hits give low values 0.992 | locus YML032C, strain rad52, hits give low values 0.999 | locus YML120C, strain ndi1, hits give low values 0.956 | locus YML124C, strain tub3, hits give low values 0.991 | locus YMR058W, strain fet3, hits give low values 0.954 | locus YMR078C, strain ctf18, hits give low values 0.981 | locus YMR125W, strain sto1, hits give low values 0.965 | locus YMR129W, hits give low values 0.971 | locus YMR205C, strain PFK2, hits give low values 0.978 | locus YMR223W, strain ubp8, hits give low values 0.959 | locus YMR231W, strain pep5, hits give low values 0.964 | locus YMR307W, strain GAS1, hits give low values 0.961 | locus YNL067W, strain RPL9B, hits give low values 0.999 | locus YNL071W, strain lat1, hits give low values 0.984 | locus YNL128W, strain TEP1, hits give low values 0.979 | locus YNL183C, strain NPR1, hits give low values 0.97 | locus YNL209W, strain ssb2, hits give low values 0.986 | locus YNL233W, strain BNI4, hits give low values 0.986 | locus YNL248C, strain rpa49, hits give low values 0.978 | locus YNL250W, strain rad50, hits give low values 0.977 | locus YNL271C, strain bni1, hits give low values 0.967 | locus YNL298W, strain CLA4, hits give low values 0.985 | locus YNL307C, strain MCK1, hits give low values 0.99 | locus YNL322C, strain KRE1 (second series), hits give low values 0.965 | locus YNL322C, strain KRE1, hits give low values 0.995 | locus YNR049C, strain mso1, hits give low values 0.971 | locus YNR052C, strain pop2, hits give low values 0.984 | locus YOL006C, strain TOP1, hits give low values 0.964 | locus YOL012C, strain htz1 0.703 | locus YOL147C, strain pex11, hits give low values 0.978 | locus YOR001W, strain rrp6, hits give low values 0.943 | locus YOR061W, strain CKA2, hits give low values 0.992 | locus YOR069W, strain VPS5, hits give low values 0.989 | locus YOR070C, strain gyp1, hits give low values 0.991 | locus YOR080W, strain dia2, hits give low values 0.966 | locus YOR083W, strain WHI5, hits give low values 0.961 | locus YOR106W, strain vam3, hits give low values 0.943 | locus YOR136W, strain idh2, hits give low values 0.99 | locus YOR144C, strain elg1, hits give low values 0.992 | locus YOR184W, strain ser1, hits give low values 0.978 | locus YOR231W, strain MKK1, hits give low values 1.02 | locus YOR265W, strain rbl2, hits give low values 0.965 | locus YOR270C, strain vph1, hits give low values 0.957 | locus YOR290C, strain snf2, hits give low values 1.01 | locus YOR316C, strain cot1, hits give low values 0.987 | locus YPL051W, strain arl3, hits give low values 0.985 | locus YPL055C, strain LGE1, hits give low values 0.981 | locus YPL078C, strain atp4, hits give low values 0.904 | locus YPL106C, strain sse1, hits give low values 0.947 | locus YPL240C, strain hsp82, hits give low values 0.968 | locus YPL256C, strain CLN2, hits give low values 0.993 | locus YPR119W, strain clb2, hits give low values 0.986 | locus YPR141C, strain kar3, hits give low values 0.977 | locus YPR163C, strain tif3, hits give low values 0.976 | locus YPR167C, strain met16, hits give low values 0.986 | strain wtn01, hits give low values 0.981
